What all share (experiment): NCI-60 one-dose screen, 48 h (100 = growth as untreated, 0 = no growth, -100 = all killed)
What all share (settings): 10 µM unless noted

For experiment [1], the system named is SK-MEL-2 melanoma.
Experiment [2] concerns EKVX NSCLC.
The test system of experiment [3] is SN12C renal.
For experiment [4], the system named is UO-31 renal.
Experiment [5] has as its system TK-10 renal.
Experiment [6] has as its system ACHN renal.
Experiment [7] relates to CAKI-1 renal.
The test system of experiment [8] is A498 renal.
Experiment [9] has as its system CCRF-CEM leukemia.
In experiment [10] the test system is MOLT-4 leukemia.

For 26 compounds, growth results are on record in PubChem BioAssay (NCI).

The panel holds about 83,000 compounds, 20% with a hit somewhere; the sample as a whole holds those more often.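 A percent growth of 40 corresponds to 60% growth inhibition; 0 means no net growth; -100 means all cells died. Active threshold: below 10.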 A number with no mark means an inactive call. Active and inactive are the calls of the source.

For the compound `COc1ccc(-c2nn(-c3ccc(S(C)(=O)=O)cc3)cc2/C=N/O)cc1`, the growth in experiment [1] was 109%; in experiment [2], 104%; in experiment [3] it was 98.9%; in experiment [4] it was 97%; in experiment [5], 124%; in [6], 95.3%. Moreover, the growth is 111% in experiment [7], 116% in experiment [8], 99.6% in [9] and 103% in [10].

`O=C(/C=C/c1ccc(F)cc1)c1ccc(O)cc1`: the growth in experiment [1] is 115%; in experiment [2] it was 104%; in experiment [3] it was 91.9%; in [4], 91.9%; in experiment [5] it was 106%; in [6], 102%. In addition, the growth in [7] is 87%; in experiment [8], 101%; in experiment [9], 77.6%; in [10], 92.5%.

Consider `COc1ccc(NC(=O)CSc2nnc(-c3ccc4nc(-c5ccccc5)[nH]c4c3)o2)cc1`, for which the growth in experiment [1] was 105%; in experiment [2], 94%; in experiment [3], 96%; in experiment [4], 85.7%; in [5] it was 121%; in experiment [6], 102%. The growth in experiment [7] is 101%; in [8], 98%; in experiment [9], 91.6%; in [10], 83.5%.

As to `COc1cc(C2N=C(NNc3ccccc3)NC(C)=C2C(C)=O)ccc1O` (stereo not given), the growth in [1] was 97.1%; in experiment [2], 79.3%; in experiment [3] it was 95.5%; in experiment [4] it was 63.2%; in [5], 149%; in [6] it was 63%. The growth in experiment [7] was 56.8%; in experiment [8], 105%; in experiment [9], 101%; in experiment [10] it was 89.9%.

Regarding `O=C(CCC(=O)N1CCOCC1)OCCCCCCSc1ccc([N+](=O)[O-])c2nonc12`, the growth in experiment [1] is -40.6% (active); in experiment [2], 1.52% (active); in [3], -74.7% (active); in [4] it was -84.2% (active); in experiment [5], 13.4%; in experiment [6], -97.7% (active). In addition, the growth is -31.2% (active) in experiment [7], 12.8% in experiment [8], -5.49% (active) in experiment [9] and -2.71% (active) in [10].

Turning to `c1n[nH]cc1-c1nc2ccc3[nH]ncc3c2c2c1CCCC2`, the growth was -20.7% (active) in experiment [1]; 42.1% in experiment [2]; 15.1% in [3]; 11.9% in [4]; 15.1% in experiment [5]; 10.8% in experiment [6]. The growth in experiment [7] was 0.509% (active); in experiment [8], -14.2% (active); in experiment [9], 28.1%; in experiment [10] it was 24.6%.

As to `CS(=O)(=O)Nc1cc(-c2ccc3ncc(C#N)c(NCc4ccccc4O)c3c2)cnc1Cl`, the growth in [1] was -38.3% (active); in [2] it was 4.89% (active); in [3], 17.1%; in [4], 3.5% (active); in [5] it was -6.17% (active); in [6], 12.4%. Also, the growth in experiment [7] is -1.29% (active); in experiment [8], -41% (active); in experiment [9], 19.9%; in [10], -0.509% (active).

As for `CC1(C)[C@@H](O)CC[C@]2(C)[C@H]3CC[C@@H]4[C@H]5[C@H](C(=O)/C=C\c6ccccn6)CC[C@]5(O)CC[C@@]4(C)[C@]3(C)CC[C@@H]12`, the growth was 77.8% in [1]; 42.5% in experiment [2]; 50.5% in [3]; 50.8% in experiment [4]; 77.5% in experiment [5]; 32.6% in experiment [6]. Also, the growth was 33.9% in experiment [7], 22% in experiment [8], -0.82% (active) in experiment [9] and -8.46% (active) in experiment [10].

Consider `CC(=O)c1nnn(-c2c(C(=O)n3nc(C)cc3C)sc(=S)n2-c2ccccc2)c1C`, for which the growth is 108% in [1]; 90.7% in experiment [2]; 103% in experiment [3]; 79.8% in [4]; 138% in experiment [5]; 102% in experiment [6]. Moreover, the growth in experiment [7] is 91.8%; in experiment [8] it was 94.9%; in experiment [9] it was 101%; in experiment [10], 94.9%.

Turning to `COc1cc2c(cc1OC)C(Sc1ccc(F)cc1)c1c(nc(N)c(C#N)c1N)O2` (stereo not given), the growth is -6.24% (active) in [1]; -86.6% (active) in experiment [2]; -86.5% (active) in experiment [3]; -98.1% (active) in experiment [4]; -30.1% (active) in [5]; -99.3% (active) in experiment [6]. For the same compound, the growth in experiment [7] was -58.4% (active); in experiment [8], -42.8% (active); in [9], -13.6% (active); in experiment [10], 0.279% (active).

Consider `NS(=O)(=O)c1ccc(Nc2nc(N/N=C/c3ccc(Cl)cc3)nc(Nc3ccccc3)n2)cc1`, for which the growth is 81.7% in experiment [1]; 76.6% in experiment [2]; 81.6% in experiment [3]; 82.1% in experiment [4]; 103% in experiment [5]; 90.1% in experiment [6]. The growth is 62.1% in experiment [7], 76.3% in experiment [8], 19.4% in experiment [9] and 1.53% (active) in experiment [10].

As for `C=C1CC[C@@H]2[C@](C)(CO)[C@H](O)CC[C@@]2(C)[C@@H]1C/C(O)=C1\CCOC1=O`, the growth in experiment [1] was 103%; in experiment [2], 102%; in experiment [3], 86.8%; in experiment [4] it was 99.4%; in experiment [5] it was 114%; in [6], 101%. For the same compound, the growth is 101% in experiment [7], 94.4% in [8], 60.2% in experiment [9] and 104% in experiment [10].

`NC/C(=C/F)COc1ccc2nc(NCc3cccnc3)oc2c1`: the growth in experiment [1] is 105%; in experiment [2] it was 68.5%; in [3] it was 86.3%; in experiment [4] it was 62.1%; in experiment [5] it was 74.7%; in experiment [6], 100%. Moreover, the growth in experiment [7] was 69.8%; in experiment [8] it was 50.5%; in experiment [9], 99.9%; in experiment [10], 106%.

Take `CS(=O)(=O)c1ccc(-c2nn(-c3ccccc3)cc2/C=N/NC(=O)c2nc(N)n[nH]2)cc1`: the growth was 108% in experiment [1]; 90.3% in experiment [2]; 94.7% in [3]; 96.8% in experiment [4]; 110% in experiment [5]; 93.7% in experiment [6]. The growth in experiment [7] is 96.6%; in experiment [8], 101%; in [9], 43.7%; in [10], 67.1%.

Regarding `NC(N)=Nc1ccc(Nc2cccc(Nc3ccc(Cl)c(C(F)(F)F)c3)c2)cn1`, the growth was 53.7% in experiment [1]; 43.1% in experiment [2]; 13.3% in experiment [3]; 82.3% in [4]; 98% in [5]; 78.1% in experiment [6]. Also, the growth in experiment [7] was 41.6%; in [8], 58.8%; in experiment [9] it was 5.61% (active); in [10], 12.8%.

On to `CCO/C=N/C1=C(C#N)C(c2ccc(Cl)cc2)c2sc3c(C)cccc3c2O1` (stereo not given), for which the growth was 42.6% in experiment [1]; 45.9% in experiment [2]; 26.2% in experiment [3]; 30.3% in [4]; 62.2% in experiment [5]; 31.8% in experiment [6]. Besides, the growth in experiment [7] was 39.5%; in [8], -5.08% (active); in [9], 16.2%; in [10], 18.8%.

With `CNc1ncc2cc(-c3ccc(-c4ncccc4F)cc3Cl)c(=O)n(CC3OCC(N)CO3)c2n1` (stereo not given), the growth in experiment [1] was 93.5%; in [2], 57.6%; in [3] it was 59.8%; in [4], -12.3% (active); in [5], 13.1%; in experiment [6] it was 40.9%. Further, the growth in experiment [7] was 0.298% (active); in [8], 6.43% (active); in experiment [9], 78.1%; in experiment [10] it was 57.8%.

Consider `CCOC(=O)C1=NNC(c2ccc(Cl)cc2)C1C(=O)N1C(=S)NC(=O)C1CC(C)C` (stereo not given), for which the growth in [1] is 110%; in experiment [2] it was 84.5%; in [3] it was 99.4%; in experiment [4], 81.4%; in experiment [5], 164%; in [6] it was 93.3%. For the same compound, the growth in experiment [7] is 85.2%; in experiment [8] it was 95%; in experiment [9], 100%; in experiment [10], 89.5%.

Take `N/C(=N\C(N)=N\c1nc2ccccc2s1)c1ccc(C(F)(F)F)cc1`: the growth in experiment [1] is 108%; in experiment [2] it was 54.8%; in experiment [3] it was 36.5%; in [4], -19.1% (active); in [5], 102%; in experiment [6] it was 27.8%. The growth in experiment [7] was 80.2%; in [8], 70.9%; in experiment [9], 54.7%; in experiment [10], 68.6%.

With `C#C[C@]1(O)CC[C@H]2[C@@H]3CC=C4c5sc(-c6ccc7c(c6)OCO7)nc5CC[C@]4(C)[C@H]3CC[C@@]21C`, the growth in experiment [1] was 28.9%; in [2], 34.5%; in [3] it was 22.3%; in experiment [4], 51.9%; in [5], 13.3%; in experiment [6], 13%. For the same compound, the growth in [7] was 44.4%; in [8], 48.8%; in experiment [9] it was 30.6%; in [10] it was 8.06% (active).

With `O=C(CNc1nc(-c2cccc([N+](=O)[O-])c2)cs1)Nc1cccc([N+](=O)[O-])c1`, the growth in experiment [1] is 9.35% (active); in [2], 52.9%; in [3], -4.54% (active); in experiment [4], -79.3% (active); in experiment [5] it was -13.6% (active); in experiment [6], -20.1% (active). Also, the growth was -10.3% (active) in [7], -77.4% (active) in experiment [8], -0.65% (active) in [9] and 6.77% (active) in experiment [10].

Take `C#CC(=O)N(c1ccc(OC)cc1OC)C(C(=O)NCC(=O)OCC)c1cccs1` (stereo not given): the growth in experiment [1] is 95%; in [2], 36.4%; in experiment [3], 44.9%; in experiment [4], -79.9% (active); in experiment [5], 105%; in experiment [6], -90.2% (active). The growth in experiment [7] is -83.9% (active); in experiment [8] it was 57.2%; in experiment [9], -53.8% (active); in experiment [10], -22.2% (active).

Consider `O=S(=O)(NCCCNc1nccc(-c2[nH]c(-c3ccccc3)nc2-c2ccc(Cl)c(O)c2)n1)c1ccc(Br)cc1`, for which the growth in [1] was -22.4% (active); in experiment [2], 44.2%; in experiment [3] it was 37.5%; in experiment [4], 36.8%; in experiment [5], 66.6%; in [6], 24.2%. The growth in experiment [7] is 33.6%; in experiment [8], 65.4%; in [9] it was 21.5%; in [10], 22.8%.

On to `COc1ccc(NCc2cn(-c3ccc(C(=O)O)cc3)nc2-c2cc(C(F)(F)F)cc(C(F)(F)F)c2)cc1`, for which the growth in experiment [1] is 101%; in experiment [2], 90.3%; in [3] it was 95.4%; in experiment [4], 93.1%; in [5], 110%; in experiment [6] it was 102%. For the same compound, the growth is 81.5% in experiment [7], 72.1% in experiment [8], 95.9% in experiment [9] and 86.4% in experiment [10].

In the case of `Fc1ccc(-c2cc3nc(C(Cl)Cl)nc(-c4ccco4)n3n2)cc1`, the growth in [1] is 55.1%; in experiment [2], -8.73% (active); in [3] it was 59.1%; in experiment [4] it was -14.5% (active); in experiment [5] it was -11.7% (active); in [6], -35.3% (active). The growth in [7] is -23.7% (active); in experiment [8], -38.6% (active); in experiment [9], 85.2%; in [10], 59.7%.

Turning to `O=C(Cn1cc(-c2ccccc2)nn1)Nc1nc(-c2ccc(Cl)cc2)cs1`, the growth is 103% in experiment [1]; 98% in experiment [2]; 96.2% in [3]; 91% in [4]; 76.1% in experiment [5]; 112% in experiment [6]. Moreover, the growth in [7] is 107%; in experiment [8], 80.7%; in experiment [9] it was 103%; in [10], 97.8%.
